# From PubChem BioAssay
# KCNQ2 inh: KCNQ2 (rat) channel inhibition. O88943. CHO-K1 KCNQ2, FluxOR thallium flux, 20 min; hits give low values. B-score at 10 µM. 310,000 tested, 1.1% active. AID 2156;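 active means fluorescence ratio B-score at most minus 3 library SDs, with starting brightness B-score within 2 library SDs, cut at about -5.5 in these data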
# KCNQ2 enhance: KCNQ2 (rat) channel potentiation | O88943 | CHO-K1 KCNQ2, FluxOR thallium flux fluorescence; hits give high values | B-score at 10 µM | 310,000 tested, 0.54% active | AID 2239;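 active means fluorescence ratio B-score at least 3 SD of library B-scores, with initial fluorescence B-score within 3 of them, cut at about 5.3 in these data; same plate scores as AID 2156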;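 further: B-score of peak minus minimum over baseline fluorescence ratio after K+ and Tl+ stimulus; positive B-score means potentiation of KCNQ2 with more thallium influx and brighter signal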
# Kir21 conf inh: confirmation of mouse Kir2.1 potassium channel inhibitors; shares compounds with KCNQ2 enhance; Kir2.1-expressing cells, FluxOR thallium flux fluorescence; hits give low values; Tl flux remaining, % of negative control (hits give low values), % at 10 µM; 2,300 tested, 41% active; AID 2032;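 active means Primary-screen hit whose thallium flux fell at least 3 control SD below untreated wells in both duplicates, with normal baseline fluorescence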
# Target sequence (P35561 whole entry, looked up): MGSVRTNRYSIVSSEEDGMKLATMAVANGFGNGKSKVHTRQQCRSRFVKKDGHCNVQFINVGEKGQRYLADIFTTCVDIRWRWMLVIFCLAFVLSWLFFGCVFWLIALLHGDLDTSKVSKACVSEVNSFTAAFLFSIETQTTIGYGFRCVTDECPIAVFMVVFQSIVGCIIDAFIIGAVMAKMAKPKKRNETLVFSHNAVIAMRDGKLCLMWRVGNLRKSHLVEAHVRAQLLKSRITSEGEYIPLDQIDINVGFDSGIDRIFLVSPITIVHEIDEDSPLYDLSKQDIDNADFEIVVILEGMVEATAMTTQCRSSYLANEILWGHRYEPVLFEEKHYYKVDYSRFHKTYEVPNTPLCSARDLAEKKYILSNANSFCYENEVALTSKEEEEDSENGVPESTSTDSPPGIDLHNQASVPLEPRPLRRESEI
# HEK293 Tl flux: alters thallium flux in parental HEK293 cells, Kir2.1 counter-screen | FluxOR thallium flux fluorescence; 0% = unstimulated blank wells | FluxOR signal as % of negative control (100 = no effect), % at 10 µM | 2,300 tested, 19% active | shares compounds with KCNQ2 enhance | AID 2105;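 active means dye signal at least 3 control SD above or below untreated wells in both duplicates, raw fluorescence within 3, either direction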;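 further: percent is based on the flux ratio of peak minus minimum fluorescence over baseline F0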
# CHO-K1 ctr: parental CHO-K1 activity in KCNQ2 potentiator counter-screen | shares compounds with KCNQ2 enhance | parental CHO-K1 cells, FluxOR thallium flux fluorescence; zero = vehicle mean+3SD, 100% = vehicle-minus-blank window | activity increase over 3SD of controls, % at 10 µM | 1,200 tested, 43% active;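 active means signal rise of at least 3 SD above the untreated control mean, in both duplicate wells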;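 further: counter screen of KCNQ2 potentiator hits so any rise reflects channel-independent effects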
# KCNQ1 pot spec: human KCNQ1 counter-target activity of KCNQ2 potentiators | shares compounds with KCNQ2 enhance | CHO KCNQ1 stable, FluxOR thallium flux fluorescence; beyond 3SD, as % of vehicle-control signal | activation over 3SD threshold, % at 10 µM | 1,200 tested, 28% active | AID 2283;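 active means fluorescence ratio rise of at least 3 SD of vehicle wells above their mean, in both replicate wells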
# KCNQ2 pot confirm: rat KCNQ2 channel potentiator confirmation; shares compounds with KCNQ2 enhance; CHO-KCNQ2 cells, FluxOR thallium flux fluorescence; potentiation, less the hit threshold, % at 10 µM; 1,200 tested, 68% active;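 active means fluorescence ratio rising 3 SD or more over the vehicle control mean in both replicates, plus primary screen hit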;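 further: peak minus minimum thallium fluorescence divided by baseline after K/Tl stimulus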
# Kir2-1 sel: selectivity of KCNQ2 potentiators: effect on mouse Kir2.1; activity over 3SD threshold, % at 10 µM; 1,200 tested, 2% active; AID 2345; HEK293 Kir2.1, FluxOR thallium flux fluorescence; shares compounds with KCNQ2 enhance;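 active means fluorescence ratio rise of at least 3 SD above the vehicle-control mean, seen in both replicates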
# KCNQ2 W236L MoA: rat KCNQ2 W236L mutant potentiation by KCNQ2 potentiators; current increase over 3SD of negative controls (%), hits give high values, % at 25 µM; CHO KCNQ2-W236L, automated patch clamp current; 940 tested, 10% active; shares compounds with KCNQ2 enhance;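 active means current increase at least 3 SD of the untreated controls above them in both duplicate recordings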
# A number is an active result; - = inactive; . = not tested or not shown. Most compounds without a hit are left out; they make up all but 1.6% or so of the library.
SMILES,KCNQ2 inh,KCNQ2 enhance,Kir21 conf inh,HEK293 Tl flux,others
O=C(N/N=C/c1ccccn1)c1cc(-c2ccccc2)nc2ccccc12,-,11,-,-,CHO-K1 ctr=222;KCNQ1 pot spec=81;KCNQ2 pot confirm=13;Kir2-1 sel=-;KCNQ2 W236L MoA=-
COc1ccc(CNC(C)CCc2ccccc2)cc1 (centres undefined),-,-,40.5%,-,
O=C(CCNC(=O)C1CCN(S(=O)(=O)c2ccccc2)CC1)NCc1ccccc1Cl,-,-,.,.,
O=c1c2[nH]c3ccc(F)cc3c2ncn1CCC1=CCCCC1,-,.,.,.,
COc1cccc(CNC(=O)C2CCN(S(=O)(=O)c3ccc(Br)s3)CC2)c1,-,7.31,-,-,CHO-K1 ctr=-;KCNQ1 pot spec=-;KCNQ2 pot confirm=9.6;Kir2-1 sel=-;KCNQ2 W236L MoA=-
Cc1ccc(C)c(NC(=O)C2CC3CCC2C3)c1 (centres undefined),-,21.4,-,-,CHO-K1 ctr=-;KCNQ1 pot spec=1.6;KCNQ2 pot confirm=57.2;Kir2-1 sel=-;KCNQ2 W236L MoA=-
CC(NC(=O)Nc1ccc(Cl)cc1)C1CCCO1 (centres undefined),-,.,.,.,
Cc1ccn(-c2cc(O)c(-n3ccc(C)n3)cc2O)n1,-,.,.,.,
CSc1ccccc1NC(=O)CO/N=C(\C)c1cc2ccccc2o1,-,.,.,.,
Cc1cnc(NC(=O)C2CC(=O)N(c3cccc(Cl)c3)C2)s1 (centres undefined),-,-,.,.,
Cc1ccccc1NC(=O)c1cccc(NC(=O)c2ccccc2C(=O)O)c1,-,-,.,.,
Cc1ccc(C#CC[N+](C)(C)CC#Cc2ccccc2)cc1,-,.,.,.,
Cc1cccc(N2CCN(CC(=O)NCc3ccc(Cl)cc3)CC2)c1C,-,.,.,.,
COc1ccc(C(=O)/C=C/c2cccc(OCc3ccccc3)c2)cc1CSCC(=O)O,-,.,74%,-,
Cc1cccnc1NC(=O)C1CCC1,-,-,.,.,
C/C(=N\NC(=O)c1c(Cl)c(C)nn1C)c1cccc(NC(=O)C2CCCC2)c1,-,.,.,.,
COc1ccc(CCC(C)NCc2ccccc2OC)cc1 (centres undefined),-,-,.,.,
COc1ccccc1N1CCN(Cc2ccc(O)c3ncccc23)CC1,-,6.5,-,126%,CHO-K1 ctr=-;KCNQ1 pot spec=-;KCNQ2 pot confirm=3.8;Kir2-1 sel=-;KCNQ2 W236L MoA=-
COc1cccc(CNc2ccc(C)c(Cl)c2)c1,-,-,.,.,
O=C(C(Cc1ccccc1)n1cccc1)N1CCN(c2ccccc2)CC1 (centres undefined),-,.,.,.,
CCN(CC)CCOC(=O)C(Cc1ccco1)Cc1cccc2ccccc12 (centres undefined),-,.,36.5%,-,
COc1ccc(CNCCC(c2ccc(F)cc2)c2ccc(OC(C)C)cc2)cc1OC (centres undefined),-,.,44.5%,-,
Clc1ccc(Nc2ccc(Cl)nn2)cc1,-,6.6,-,-,CHO-K1 ctr=17;KCNQ1 pot spec=36;KCNQ2 pot confirm=14;Kir2-1 sel=-;KCNQ2 W236L MoA=25%
Cc1ccc(NC(=O)CSc2nc(NS(=O)(=O)c3ccccc3)cc(=O)[nH]2)cc1,-,-,.,.,
O=C1N=C(N2CCCCC2)SC1=C1CCCCC1,-,-,.,.,
SMILES,KCNQ2 inh,KCNQ2 enhance,Kir21 conf inh,HEK293 Tl flux,others
Cc1cccc(NC(=O)[C@H](NC(=O)[C@@H]2Cc3ccccc3CN2)c2ccccc2)c1,-,.,.,.,
CC(NC(=O)c1ccncc1)C(C)(C)C (centres undefined),-,16.2,-,-,CHO-K1 ctr=-;KCNQ1 pot spec=-;KCNQ2 pot confirm=-;Kir2-1 sel=-
Cc1cccc(N2CCN(C(=O)C(Cc3ccccc3)NC(N)=O)CC2)c1C (centres undefined),-,-,.,.,
COc1ccc(NC(=O)CN(C)C(=O)c2cc(C)on2)cc1,-,-,.,.,
COC(=O)N/N=C/c1cn(CC(C)COc2ccccc2)c2ccccc12 (centres undefined),-,.,.,.,
Cc1cccc(C)c1NC(=S)NC(=O)c1ccc(Br)o1,-,14,-,-,CHO-K1 ctr=0.9;KCNQ1 pot spec=-;KCNQ2 pot confirm=60;Kir2-1 sel=-;KCNQ2 W236L MoA=-
CCCNc1c(NC(=O)C2CCC(C)CC2)c(=O)oc2ccccc12 (centres undefined),-,.,.,.,
CCOC(=O)CNC(=O)C12CC3CC(CC(C3)C1)C2,-,-,.,.,
CC1CCN(C(=O)COc2ccc3ccccc3c2Br)CC1,-,16.2,-,-,CHO-K1 ctr=-;KCNQ1 pot spec=-;KCNQ2 pot confirm=31.7;Kir2-1 sel=-;KCNQ2 W236L MoA=-
O=C(CCC1CCCC1)Nc1cccc(Cc2ccncc2)c1,-,6.3,-,-,CHO-K1 ctr=94;KCNQ1 pot spec=-;KCNQ2 pot confirm=-;Kir2-1 sel=-
COc1cccc(C(C)NC(=S)NCc2ccc(F)cc2)c1 (centres undefined),-,-,48%,-,
CC(C)C(=O)N1CCN(c2ccccc2NC(=O)c2cc([N+](=O)[O-])ccc2N2CCOCC2)CC1,-,-,.,.,
CCc1ccc(C(C)NC(=S)NCc2ccc(F)cc2)cc1 (centres undefined),-,-,.,.,
COC(=O)n1c(=S)oc2cc(Cl)ccc21,-,8.4,-,-,CHO-K1 ctr=28;KCNQ1 pot spec=-;KCNQ2 pot confirm=-;Kir2-1 sel=-;KCNQ2 W236L MoA=-
CCc1ccc(OCCCC(=O)Nc2ccc(S(N)(=O)=O)cc2)cc1,-,.,.,.,
CCN(CC)c1ccc(NC(=O)C2CC3CCC2C3)cc1 (centres undefined),-,23,-,-,CHO-K1 ctr=2.7;KCNQ1 pot spec=-;KCNQ2 pot confirm=65;Kir2-1 sel=-;KCNQ2 W236L MoA=-
Cc1ccc(-c2nn(-c3ccccc3)cc2CSC(=N)N)cc1,-,.,-,-,
CCOc1ccc(NS(=O)(=O)c2ccc(OC)c(C)c2)cc1,-,-,-,-,
CCN(CC)CCNCc1cc(Cl)c(OCC(=O)Nc2ccccc2)c(OC)c1,-,-,.,.,
CC(NC(=O)c1ccccc1Cl)c1ccc(-n2ccnc2)cc1 (centres undefined),-,-,.,.,
O=C(N/N=C/c1ccccc1)c1ccc(OCc2ccccc2)cc1,-,-,.,.,
O=C(O)COc1ccc(/C=C/c2nc(-c3ccccc3O)n[nH]2)cc1,-,-,.,.,
BrC(=C\c1ccccc1)/C=N/Nc1nc(N2CCOCC2)nc(N2CCOCC2)n1,-,-,.,.,
CCCCCCCCC(=O)N/N=C/c1ccccn1,-,-,.,.,
CCC1COCCS(=O)(=O)N1Cc1ccc(F)cc1 (centres undefined),-,-,.,.,
CS(=O)(=O)c1nc(-c2cccs2)cc(C(F)(F)F)n1,-5.9,-,70%,70%,
Cc1ccccc1Nc1nc(N)c2ccccc2n1,-,-,.,.,
CN(C)C(CNc1ncnc2sccc12)c1cccs1 (centres undefined),-,-,.,.,
O=C(CSc1c2c(nc3cc(Cl)ccc13)CCCC2)NCc1ccco1,-,.,57.0%,-,
